Results filed as inconclusive are left out. Activity calls are given as the source filed them. Calls follow the shape of the dose curve; as a rule, active = well fitted inhibition curve with a large enough effect; inconclusive = small, poorly fitted or top-dose-only effect; inactive = flat fitted curve, though single readings scatter.

The assay can be described thus: Identification of antibody-drug conjugate (ADC) payloads which are substrates of ATP-binding cassette drug efflux transporters: ABCG2-H460-MX20 cell line. The following applies: H460-MX20 (ABCG2) viability, CellTiter-Glo, 48 h; series mostly up to 28.7 µM; activity change, negative = inhibition: at the top concentration. The source says:
Antibody-drug conjugates (ADCs) feature an antibody recognizing a specific protein joined to a potent toxic payload. Numerous antibody-drug conjugates have received FDA approval; however, clinical resistance arises. Resistance mechanisms include decreased expression or mutation of the antibody target, impaired payload release, or increased expression of ATP-binding cassette (ABC) efflux transporters associated with multidrug resistance. We therefore sought to characterize the interaction of ABC multidrug transporters with ADC payloads. We performed a high-throughput screen with 27 common ADC payloads using cells lines expressing ABC transporters P-glycoprotein (P-gp, encoded by ABCB1) or ABCG2 (encoded by ABCG2). Confirmatory assays were also performed using cells transfected to express P-gp, ABCG2, or MRP1 (encoded by ABCC1). Several commonly used ADC payloads were substrates of P-gp, including calicheamicin gamma1, monomethyl auristatin E, DM1, and DM4. All the pyrrolobenzodiazepines tested - SJG136, SGD-1882, SG2057, and SG3199 - were substrates of P-gp, ABCG2, and MRP1. […] These findings highlight the risk of transporter-mediated resistance with certain ADC payloads and underscore the importance of selecting payloads that evade ABC transporter recognition in future ADC development.
HEK-293 cells were transfected with empty vector (pcDNA) or vector containing the human ABCB1 (MDR-19), ABCG2 (R-5), or ABCC1 gene (MRP1) and were maintained in EMEM with 2 mg/mL G418 added to maintain transporter expression. The HeLa derivative KB-3-1 and the P-gp overexpressing KB-8-5-11 subline were maintained in DMEM; KB-8-5-11 additionally received 100 ng/mL colchicine. H460 parental cells were obtained from the Division of Cancer Treatment and Diagnosis Tumor Repository, National Cancer Institute at Frederick, MD and were cultured in RPMI. The ABCG2 expressing subline H460 MX20 was generated by selecting H460 cells in 20 nM mitoxantrone. Media in all cases was supplemented with 10% FBS and 1% penicillin-streptomycin. We explored 27 common ADC payloads, in two orthogonal, paired cell line sets-a drug selected and transfected set for each transporter--to identify substrates of the ABC transporters P-gp and ABCG2. Compounds were sourced from Levena Biopharma (San Diego, CA), Selleck Chem (Houston, TX), ChemieTek (Indianapolis, IN), or Microsource Discovery Systems (Gaylordsville, CT). Screening was performed as previously described. Briefly, cells were plated at a density of 500 cells/well in 1536 well plates with compounds added using a 1536-head pin tool (Kalypsys, San Diego CA). Cells were incubated with cytotoxic drugs and processed with CellTiter Glo reagent (Promega, Madison, WI) to determine viability after 48 hours. P-gp substrates were identified by comparing compound activity between paired sets of low-expressing (sensitive) and over-expressing (resistant) cell lines.
In general terms: Cellular ATP, detected with luciferase, serves as a proxy for viable cell number.
On to `COC(=O)c1cc2c3c(cc(O)c2[nH]1)N(C(=O)c1cc2cc(OC)c(OC)c(OC)c2[nH]1)CC3CCl` (stereo not drawn), for which the Potency was 0.7 nM (active).

Consider `CC[C@H](C)[C@@H]([C@H](N)CC(=O)N1CCC[C@H]1[C@H](OC)[C@@H](C)C(=O)N[C@@H](Cc1ccccc1)c1nccs1)N(C)C(=O)[C@@H](NC(=O)[C@@H](NC)C(C)C)C(C)C`, for which the “activity change, negative = inhibition” value was -28.8% (inactive).

On to `CN(C)CCOc1ccc2[nH]c(C(=O)N3C[C@@H](CCl)c4c3cc(O)c3ccccc43)cc2c1`, for which the Potency is 0.8 nM (active).

As for `CCN[C@H]1CO[C@@H](O[C@H]2[C@H](O[C@H]3C#C/C=C\C#C[C@]4(O)CC(=O)C(NC(=O)OC)=C3/C4=C\CSSSC)O[C@H](C)[C@@H](NO[C@H]3C[C@H](O)[C@H](SC(=O)c4c(C)c(I)c(O[C@@H]5O[C@@H](C)[C@H](O)[C@@H](OC)[C@H]5O)c(OC)c4OC)[C@@H](C)O3)[C@@H]2O)C[C@@H]1OC`, the Potency is 4.2 nM (active).

On to `CCN(C(C)=O)[C@H]1CO[C@@H](O[C@H]2[C@H](O[C@H]3C#C/C=C\C#C[C@]4(O)CC(=O)C(NC(=O)OC)=C3/C4=C\CSSSC)O[C@H](C)[C@@H](NO[C@H]3C[C@H](O)[C@H](SC(=O)c4c(C)c(I)c(O[C@@H]5O[C@@H](C)[C@H](O)[C@@H](OC)[C@H]5O)c(OC)c4OC)[C@@H](C)O3)[C@@H]2O)C[C@@H]1OC`, for which the Potency was 15 nM (active).

For the molecule `CC(C)(C)OC(=O)Nc1ccc2[nH]c(C(=O)N3C[C@@H](CCl)c4c3cc(O)c3ccccc43)cc2c1`, the Potency is 10.6 nM (active).

With `COc1cccc2c1C(=O)c1c(O)c3c(c(O)c1C2=O)C[C@@](O)(C(=O)CO)C[C@@H]3O[C@H]1C[C@H]2[C@H](O[C@@H]3[C@@H](OC)OCCN32)[C@H](C)O1`, the Potency was 0.2 nM (active).

Regarding `COc1cccc2c1C(=O)c1c(O)c3c(c(O)c1C2=O)C[C@@](O)(C(=O)CO)C[C@@H]3O[C@H]1C[C@H](N)[C@H](O)[C@H](C)O1`, the Potency is 1190 nM (active).

Values taken from PubChem BioAssay AID2061320 (National Center for Advancing Translational Sciences (NCATS), 2025).
